# S1P2 agonist = S1P2 (human) receptor agonism. O95136. S1P2-expressing cell line, agonist reporter read-out. activation, % at 4.5 µM. hit rate 0.46% among 97,000; in the data active = activation above about 16%;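 note: 0% = vehicle low control and 100% = maximal reference agonist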
# GALR2 agonist = activates the human galanin receptor 2; O43603; GALR2-expressing cells, agonist activation read-out; activation, % (concentration not given with the values); hit rate 0.48% among 140,000; in the data active = activation above about 5%, passing the limit was not always enough;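 note: 0% = vehicle buffer wells and 100% = reference agonist at full effect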
# Target sequence (O43603 whole entry, looked up): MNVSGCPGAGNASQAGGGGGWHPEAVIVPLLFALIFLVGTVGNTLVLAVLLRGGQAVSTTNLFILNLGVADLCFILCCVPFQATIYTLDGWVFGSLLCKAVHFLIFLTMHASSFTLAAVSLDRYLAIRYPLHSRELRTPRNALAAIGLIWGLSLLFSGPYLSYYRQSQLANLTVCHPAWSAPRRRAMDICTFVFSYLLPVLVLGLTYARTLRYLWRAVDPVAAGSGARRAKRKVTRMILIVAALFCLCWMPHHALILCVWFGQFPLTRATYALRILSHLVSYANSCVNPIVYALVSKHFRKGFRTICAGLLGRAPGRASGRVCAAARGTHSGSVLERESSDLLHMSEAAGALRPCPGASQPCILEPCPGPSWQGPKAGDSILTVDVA
# S1P2 blocker = antagonists of human S1P2 receptor | cell-based S1P2 antagonist assay, inhibition at 5 uM | inhibition, % at 5 µM | hit rate 0.21% among 97,000; in the data active = inhibition above about 45%;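 note: CRE beta-lactamase reporter cells expressing human S1P2 stimulated with S1P; 0% = agonist at EC80 alone and 100% = agonist plus reference antagonist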
# PostGolgi yeast = growth inhibition of a yeast mutant, post-Golgi transport screen. post-Golgi transport phenotypic cell assay. hit rate 0.9% among 98,000. inhibition, % at 10 µM;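 note: yeast cells grown in 1536-well plates; yeast grown about 18 h at 30C before absorbance read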
# GALR2 blocker = blocks the human galanin receptor 2. GALR2-expressing cells, antagonist mode. inhibition, % at 4 µM. hit rate 0.39% among 140,000; in the data active = inhibition above about 27%;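 note: cells stimulated with galanin 1-16 at roughly its EC80; 0% = agonist challenge control and 100% = basal control without agonist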
# PostGolgi ctrl = yeast control strain growth, post-Golgi counter-screen. efflux-deficient yeast background strain, growth absorbance A615, 16 h. inhibition, % at 10 µM. hit rate 5% among 98,000. AID 738
# Numbers without * were called inactive; . = not tested or not shown. The sample as a whole holds a higher share of hits than the screen did. Cut-off read from the data, not from the text of the source, unless noted: active = inhibition above about 30%; inactive = the rest.
SMILES,S1P2 agonist,GALR2 agonist,S1P2 blocker,PostGolgi yeast,GALR2 blocker,PostGolgi ctrl
COc1ccc(/C=C(\C#N)C(=O)OCC(=O)Nc2c(C)cccc2C(C)C)cc1,.,-0.2,.,.,-3.9,.
N#CC1=C(N)Oc2cc(O)ccc2C1c1ccncc1 (configuration not stated),-3.1,-2.8,5.0,-3.1,-4.2,-1.8
O=C1CSC(c2cn(-c3ccccc3)nc2-c2ccccc2)N1Cc1ccco1 (configuration not stated),-3.1,-2.1,-2.6,3.8,-10.0,53.3*
COC(=O)C1=CN(C)C=C(C(=O)OC)C1c1ccc(O)c(OC)c1,-6.2,-0.2,-0.3,17.6,-2.2,4.1
Nc1oc2ccc(F)cc2c(=O)c1C=O,.,-1.9,.,.,4.5,.
CCOC(=O)c1cc2sccc2n1CCCN1C(=O)c2ccccc2C1=O,-6.5,-1.7,-23.4,-3.6,-1.9,31.6*
COC(=O)C1=C(C)N(Cc2ccco2)C(=O)N[C@H]1c1ccc(Br)cc1,.,-2.4,.,.,4.5,.
CCc1oc2ccccc2c1C(=O)CCN1CCCCC1,-6.5,0.7,-23.6,5.2,-2.4,35.7*
CC(C)CC(=O)O/N=C1\C(=O)N(c2ccccc2)c2ccccc21,-7.5,-4.6,17.3,2.3,10.4,21.8
Cc1cc(C)n2cc(CSc3nnc(-c4ccccc4)o3)nc2n1,4.4,-1.8,-22.8,-1.4,-0.7,6.6
COC(=O)c1ccc(N2CCN(S(=O)(=O)c3ccc(C)cc3)CC2)c([N+](=O)[O-])c1,-6.5,-3.1,29.0,-4.7,9.7,29.6
C/C=C/Cn1c(SCCCc2ccccc2)nc2c1c(=O)[nH]c(=O)n2C,1.7,2.1,-32.2,4.9,-3.3,41.3*
CC1=CCC(C(=O)O)(C(=O)N/N=C/c2cccs2)C(c2ccc([N+](=O)[O-])cc2)C1 (configuration not stated),0.4,-0.7,-7.8,0.9,0.8,65.3*
Clc1cccc(-c2cc3nc4c(c(N5CCNCC5)n3n2)CCCC4)c1,-1.2,-2.4,-10.4,.,-1.0,.
CN(C)c1ccc(NC(=O)c2cccc(N3C(=O)C4C5C=CC(C5)C4C3=O)c2)cc1 (configuration not stated),-4.0,-3.4,-2.2,1.4,46.9*,5.6
CCC(C)c1ccc(OCCN2CCCC2)cc1 (configuration not stated),-4.5,-3.3,5.7,6.7,-4.7,35.7*
Cc1cc(C)n2c(Br)c(CSc3nc4ccccc4o3)nc2n1,17.3*,-0.8,-36.6,-1.7,-5.1,2.2
CCCCSc1nnc(-c2ccccc2)c2ccccc12,.,0.6,.,.,1.5,.
CCOCCn1c(SCc2cccc(C)c2)nc2c1c(=O)[nH]c(=O)n2C,-8.7,-3.5,-6.1,6.2,2.6,41.5*
CC(CC(=O)NCC1CCCO1)c1ccccc1 (configuration not stated),.,-2.1,.,.,-5.3,.
CCN(CC)CCCNC(CC(=O)Nc1cccc([N+](=O)[O-])c1)C(=O)O (configuration not stated),.,-0.4,.,.,-1.2,.
CCN1C(=O)CC(N2CCC(Nc3ccc(OC)cc3)CC2)C1=O (configuration not stated),-4.8,-4.6,-9.0,-5.5,2.8,-1.2
Cc1cc(C)c2nc(C(F)(F)F)nc(NCCCN3CCOCC3)c2c1,-6.2,0.5,-26.1,40.8*,-1.3,30.0
O=C(C1COc2ccccc2O1)N1CCN(Cc2ccc3c(c2)OCO3)CC1 (configuration not stated),.,-0.6,.,65.1*,10.1,27.7
COc1ccccc1C(=O)NCC1CCN(c2ccc(S(=O)(=O)N3CCOCC3)cc2)CC1,-4.1,0.5,11.2,-5.4,-13.3,4.8
SMILES,S1P2 agonist,GALR2 agonist,S1P2 blocker,PostGolgi yeast,GALR2 blocker,PostGolgi ctrl
Cc1ccc(C)c(N2CCN(C(=O)Cn3c(=O)[nH]c4ccsc4c3=O)CC2)c1,-5.7,-0.9,-3.4,-4.0,-15.3,5.4
CCNc1nc2c(c(=O)n(Cc3ccccc3)c(=O)n2C)n1Cc1ccccc1,-6.1,-1.8,-6.8,-1.1,-7.1,30.4*
COc1c(C)cc(Br)cc1C(=O)Nc1cccc(-c2nc3ncccc3o2)c1,-2.2,-1.8,-2.1,-7.2,6.8,40.7*
COc1ccc(/C=N/NC(=O)CC2N=C(Cc3ccccc3)NNC2=O)cc1OC (configuration not stated),.,-0.4,.,.,-10.6,.
COc1cc2c(cc1OC)C1(NCC2)C(=O)Nc2ccccc21 (configuration not stated),-2.2,-1.6,-3.5,0.3,14.8,47.7*
CC1(C)NC(=O)N(CCCCOc2ccc3ccccc3c2Cl)C1=O,-0.4,-2.0,0.1,-2.5,-9.4,40.8*
Cn1c(=O)c2c(nc(NCc3ccccc3)n2Cc2ccc(F)cc2)n(C)c1=O,-2.8,-2.7,-0.1,-2.5,2.5,39.0*
